Experimental data as given in PubChem BioAssay (Tox21).
Inconclusive results are not listed. The source made the active and inactive calls. Calls come from the whole dose curve; as a rule, active = well fitted inhibition curve with a large enough effect in the repeat runs; inconclusive = weak or mixed curves; inactive = no such curve, though single readings can be large or run the other way.

What follows are compounds tested against Cytochrome P450 3A4 (Homo sapiens) (UniProt P08684) (assay: Cytochrome P450 Family 3 Subfamily A Member 4 (CYP3A4) small molecule antagonists: luciferase reporter qHTS assay (AID 1671201; note: nearly all actives have a fitted effect of over 50% in size)). Conditions: P450-Glo CYP3A4 enzyme, luciferin luminescence, 1 h; series mostly up to 115 µM; activity change, negative = inhibition: at the top concentration.
Procedure, shortened: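 Setup: enzyme-substrate mix, compound pin transfer, 10 min RT. Reaction: NADPH regeneration solution, 1 h RT. Readout: detection reagent stops turnover, luminescence measured after 20 min, expressed in relative luminescence units.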
% is set by controls: 0 for no effect and ±100 for the full control effect; potency is the fitted concentration of half-maximal effect.

Sequence of Cytochrome P450 3A4 (Homo sapiens) (P08684 whole entry, looked up): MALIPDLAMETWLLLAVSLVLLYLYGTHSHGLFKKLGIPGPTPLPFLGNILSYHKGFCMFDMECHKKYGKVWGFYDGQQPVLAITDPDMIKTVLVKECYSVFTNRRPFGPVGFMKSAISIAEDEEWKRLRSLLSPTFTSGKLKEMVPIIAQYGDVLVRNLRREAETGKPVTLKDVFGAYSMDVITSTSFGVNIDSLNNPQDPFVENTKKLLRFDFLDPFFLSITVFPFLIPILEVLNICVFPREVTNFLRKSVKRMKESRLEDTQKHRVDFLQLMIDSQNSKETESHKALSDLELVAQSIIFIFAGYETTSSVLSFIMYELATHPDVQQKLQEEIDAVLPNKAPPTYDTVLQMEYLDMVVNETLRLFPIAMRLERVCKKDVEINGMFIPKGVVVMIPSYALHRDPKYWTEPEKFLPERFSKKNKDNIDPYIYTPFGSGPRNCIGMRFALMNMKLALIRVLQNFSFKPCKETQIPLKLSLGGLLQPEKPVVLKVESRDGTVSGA

SMILES	activity change, negative = inhibition	Potency
CC(C)=NNC(N)=S	-14.7% (inactive)	
Cc1ccc(N=Nc2c(O)ccc3ccccc23)c(C)c1	-7.14% [at 52.9 µM] (inactive)	
CCCCCCCCSCc1cc(C)c(O)c(CSCCCCCCCC)c1	1.65% (inactive)	
C=Cc1ccncc1	-0.672% (inactive)	
O=C1OC(=O)c2cc(-c3ccc4c(c3)C(=O)OC4=O)ccc21	46.7% (inactive)	
CC1=C(/C=C/C(C)=C/C=C/C(C)=C\C(=O)O)C(C)(C)CCC1		22.5 µM (active)
Clc1nc(C(Cl)(Cl)Cl)c(Cl)c(Cl)c1Cl		3.99 µM (active)
Cc1ccc2sc3cccc(C)c3c2c1	0.751% (inactive)	
C=CC(=O)O[C@H]1C[C@@H]2CC[C@@]1(C)C2(C)C	2.55% (inactive)	
CCOC(=O)OC(=O)OCC	6.36% (inactive)	
CCOc1nc(F)cc2nc(S(=O)(=O)Nc3c(Cl)cccc3C(=O)OC)nn12		35.6 µM (active)
O=c1cc[nH]cc1	-0.603% (inactive)	
C=C1CC[C@H]2O[C@]2(C)CC[C@@H]2[C@@H]1CC2(C)C	-17.7% (inactive)	
Nc1ccc(Oc2cccc(Oc3ccc(N)cc3)c2)cc1		6.33 µM (active)
O=S(=O)(c1ccc(OCc2ccccc2)cc1)c1ccccc1O	-8.8% (inactive)	
COc1ccc(OC)c(N=Nc2c(O)ccc3ccccc23)c1		2.83 µM (active)
COC(=O)c1ccc([N+](=O)[O-])cc1	6.79% (inactive)	
C=C(C)C1CCC(C)CC1O (configuration not stated)	3.13% (inactive)	
CC(C)(C)C1=CC(=O)C(C(C)(C)C)=CC1=O	45.7% [at 52.9 µM] (inactive)	
CCSCC	25.7% (inactive)	
CCN(CC)c1ccc2c(c1)Oc1cc(N(CC)CC)ccc1C21OC(=O)c2ccccc21		11 µM (active)
O=C(NCc1ncc(C(F)(F)F)cc1Cl)c1c(Cl)cccc1Cl		8.94 µM (active)
